For the experiment, the system named is VDR:RXRa (NR concentration 270 nM, RXRa partner concentration 90 nM). The experiment in a line: PBM binding z-score (relative to random genomic background probes); higher = stronger binding; sequences stand for … in GC…GCGATTGACAGCGTAGAATGAAGG
On the procedure:
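Protein-binding microarray (Agilent 4x180K custom design, double-stranded 60-nt probes: 5' GC cap, 34-nt variable region, 24-nt constant primer region; full probe sequence given). Purified or IVT nuclear receptor:RXRα heterodimers (3:1 NR:RXRα, mostly 270:90 nM) or homodimers were incubated for 1 h in PBS with 2% milk and no ligand, then detected with Alexa488 antibodies. Fluorescence from o1-orientation probes (~5 replicates averaged) was converted to z-scores against 500 random hg19 background probes. Variable regions are seed direct-repeat (DR0–DR5) sites, all their single-nucleotide variants and half-site ablations.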
Take TAGCCTAGGTCATGGGCGAGTATACCACGCGAAC: the PBM binding z-score is 2.32.
Sequence CCTAGTTGTTCAAGGTCACACACGCTATAGGTAC yielded a PBM binding z-score of 4.49.
In the case of CCTAGTTGGTCAGGAGGACACACACCGGATATGA it was 0.204; in that of CGACCAAGGTGAACAAGGTCGTTGATTACTATTC, 6.02.
In the case of CGAATGAGGGCATGAGTTGATAGCAAATGCCGAT it was 1.48; in that of GCGACTGGGGCAAAGGAGGTTACCATAAGGTTGG, 1.26.
To AGAATGAGGTTACGAAAGATCAGGGAAACGCTTG belongs 1.52.
Sequence CATACAGGGTCAGCAAGGCCAGAGTAGGGACGGC came in with a PBM binding z-score of 5.7.
To GCAGACAGGTGAAACGCAGGTAACGCAGGGTGGC belongs -0.489.
In the case of TCTTGTAGATCAAGCAGGTTAAGCAAGCCTGAGT it was 0.328; in that of TCATACAGGTAAATGCTAGGTGAAAGTCCGATCT, 0.69; in that of GGTTACGGGTCAAAGGTTATAGCATGAATAGAAT, 5.46.
Sequence CCTAGCAGGCCAGGATCACTCAAGCATTTCGCTT came in with a PBM binding z-score of -0.583.
In the case of ACAGACAGGTGATGAAGGTAACTCGGGCTATCAT it was 0.101.
To GCGACTGGGGGAAAGCAGGTTACCATAAGGTTGG belongs 0.39.
In turn, ATACCAAGGTGCTCGTGAGGTCGTTGATACTAAC yielded a PBM binding z-score of 2.34.
ACAGCCAGGTGAGTGAAGGTAACTCAGCTGGACG showed a PBM binding z-score of -0.635.
In the case of TCATATAGGTAAAAGGTGAAAATCGGTGTGGTAA it was 1.65; in that of TAGCCTAGGTCAGATCGGACCAGTATACGCTATA, 0.34.
In the case of TAGCCTAGGTCAGTTCGGGCCAGTATACGCTATA it was 0.785; in that of AAGACAGGGTCACTAGGCCAGAGTAGGTACGAAT, 3.9.
In the case of CCTAGCAGGCCAGTGTCACTCAAGCATTTCGCTT it was -0.398; in that of ATAGCAAGGTGATCGTGAGGTCGTTGATACTAAC, 2.94; in that of GCTAGCCGGCCATTTGGGTCACTCAATGACGGGC, 0.203.
GCTTACGGGTCAAAGGGTATAGCATGAATAGAAT had a PBM binding z-score of 5.84.
To TCTGCAAGGTCAACGATGGTCAGCTAATCTGCTA belongs 4.53; to TGTCAAAGTTCAACGGTAACGTAAGTATCCACAC, 4.79.
For CTTACTGGGCCATTCAGAGGTCATTGATCATATG, the PBM binding z-score stood at 4.23.
For the sequence ACTAGCAGGCCAAGTTTGGGTCACTGAAACAAAG, the PBM binding z-score was 0.731.
To CCTTACGGGTCACTCCAGGTTATAGCCTCGGAGT belongs 4.09; to ACTATTAGTTGTGACGAGGGCAACCGATAGGTTG, 0.506.
To TCATATAGGTAAACAGGTGGAAGTCCGTAAGTTA belongs 0.7; to TCTGCTAGGTCAACGGTGGTCAGCTAATCTGCTA, 1.95; to CGTCGAAGTTCAAGGTAACGTAACAGAAAGCAGC, 2.09.
In the case of CGAACTAGGTCATGGACAGTGAATCTCCGCACGC it was 1.64; in that of ATACCAAGGTGATCGTGTGGTCGTTGATACTAAC, 0.0148.
Sequence CCTCGGAGGACAGAAGGTAAGAGCTGTCCGCTTT gave a PBM binding z-score of -0.622.
Consider ATACCAAGGTGATCGTGAGGTCGTTCATACTAAC, for which the PBM binding z-score came to 3.58.
To CCTTACGGGTCACGCGGTTATAGCACGACGAGCG belongs 4.4; to ACTCGGAGGACTAAGGTCAGAGCTACGCCAGTGA, 1.65.

Values taken from the supplement of paper PMC6555819.
